The values that follow come from PubChem BioAssay (NCI).

About 83,000 compounds went through this panel and 20% of them were active in at least one assay; those are over-represented in the sample as a whole.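 Single-dose data. Exposure time 48 hours. Values below 10 considered active.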 Values without a mark were called inactive. Calls of active or inactive are those of the source.

This test has as its system SK-MEL-5 melanoma. Put plainly: NCI-60 one-dose screen, 48 h (100 = growth as untreated, 0 = no growth, -100 = all killed). As to conditions: 10 µM unless noted. As for the experimental part: Growth inhibition of the SK-MEL-5 human tumor cell line is measured as a screen for anti-cancer activity. Cells are grown in 96 well plates and exposed to the test compound for 48 hours. Compounds are tested at a single concentration, which is 10^-5 M for most compounds. The reported endpoint is percent growth (GI% or GIPRCNT), where numbers from 0 - 100% represent growth inhibition, and numbers from -100% - 0 represent cell death. For example, a value of 40 represents 60% growth inhibition. A value of 0 means no net growth occurred over the course of the experiment. A value of -40 indicates 40% of cells at the beginning of the experiment died by the end of the experiment. A value of -100 means all cells are dead at the end of the experiment.
NCI-60 Human Tumor Cell Lines Screen was performed using the standard one-dose NCI protocol, which is described in more detail at https://dtp.cancer.gov/discovery_development/nci-60/default.htm.
Compounds with GIPRCNT values below 10 were considered active. Activity score was based on GIPRCNT using the following formula: […]
Score is 0 for GIPRCNT values of 100 or above, 50 for GIPRCNT values of 0, and 100 for GIPRCNT values of -100.
For `NS(=O)(=O)c1nc[nH]c1[N+](=O)[O-]`, the growth was 101%.

As to `CC12CCC3C(CC=C4CC(O)CCC43C)C1C/C(=C\N1CCOCC1)C2=O` (stereo not given), the growth was 99.1%.

Turning to `c1ccc2nc(OCCN3CC3)ccc2c1`, the growth is 98.6%.

As to `C=CCc1ccc(OC(=O)Cc2ccccc2)c(OC)c1`, the growth is 102%.

In the case of `COc1ccc(/C=C(/C(=O)N2CCCC2)c2cc(OC)c(OC)c(OC)c2)cc1N`, the growth is 20%.

Consider `ClCCN(CCCl)c1ccc(/C=C\c2ccnc3ccccc23)cc1`, for which the growth was 71.2%.

For the compound `Cc1ccc(N)cc1[As]=[As]c1cc(N)ccc1C` (stereo not given), the growth was -87.2% (active).

As for `C[CH2][Pb]([CH2]C)([CH2]C)[O]C(=O)COc1ccccc1`, the growth is -21.4% (active).

For `Oc1ccc(O)c2c1C1(Cl)C(Cl)=C(Cl)C2(Cl)C1(Cl)Cl`, the growth is 42.3%.

On to `COC(=O)C(=[N+]=[N-])C(=O)OC`, for which the growth is 104%.

`Cc1cc(NC(=O)NCCOc2ccc(N3C(N)=NC(N)=NC3(C)C)cc2Cl)ccc1S(=O)(=O)F`: the growth was 23.1%.

In the case of `O=C1NC(=O)C(=Cc2cn(Cc3ccccc3)c3ccccc23)C(=O)N1`, the growth was 101%.

Consider `CC(=O)[O][Hg][c]1nc2c(c(=O)n(C)c(=O)n2C)n1C`, for which the growth was 90.8%.

As for `O=C(Nc1ccc(S(=O)(=O)F)cc1)Oc1ccccc1`, the growth was 96.3%.

For the compound `CCOC(=O)c1cnc(SCc2ccc(Cl)c(Cl)c2)nc1N1CC1`, the growth was 72.6%.

On to `C/C1=C/C(=O)O[C@@H]2C[C@@H](CC[C@H](C)/C=C\C=C\CC1)O[C@@](OCCc1ccccc1)([C@@H]1CSC(=O)N1)C2`, for which the growth was -21.2% (active).

Turning to `CC1([N+](=O)[O-])COP(=O)(Nc2ccc(F)cc2)OC1` (stereo not given), the growth is 98.2%.

Regarding `COc1cc(C2CC(=O)Nc3nc(N)[se]c32)cc(OC)c1OC` (stereo not given), the growth is 99%.

Regarding `C[C@]12CCC(=O)CC1CC[C@@H]1C2CC[C@@]2(C)C1CC[C@@H]2OC(=O)CC[Se][Se]CCC(=O)O[C@H]1CCC2[C@@H]3CCC4CC(=O)CC[C@]4(C)C3CC[C@@]21C` (stereo not given in full), the growth is 93.2%.

For the compound `CSc1ccccc1NP1(=O)OCC(C)([N+](=O)[O-])CO1` (stereo not given), the growth is 98.2%.

As for `ClCCN(CCCl)c1nc(Cl)c(C2CC(c3ccc(Cl)cc3)=NN2c2cc(Cl)cc(Cl)c2)s1` (stereo not given), the growth is 115%.

In the case of `C[C@]12CC[C@@H]3c4ccc(OC(=O)Cc5ccc(N(CCCl)CCCl)cc5)cc4CC[C@H]3[C@@H]1CC[C@@H]2OC(=O)Cc1ccc(N(CCCl)CCCl)cc1`, the growth is 87%.

On to `N#CC1c2ccccc2C=CN1C(=O)c1ccc(N(CCCl)CCCl)cc1` (stereo not given), for which the growth was 84%.

`O=S(=O)(F)c1ncnc2nc[nH]c12`: the growth is 96.2%.

Consider `N#C[Se]CCN1C(=O)C2C(C1=O)[C@H]1C=C[C@@H]2S1` (stereo not given in full), for which the growth was -52.8% (active).

Take `CC(=O)C1C(=O)N(C)C(=O)N(C)C1=O`: the growth was 99.7%.

Regarding `COP(=S)(OC)Oc1ccc(SC)c(C)c1`, the growth is 98.9%.

In the case of `CCOC(=O)Nc1cc(Cl)c([N+](=O)[O-])c(NC(=O)OCC)n1`, the growth was 91.8%.

On to `CCCCCCCC(=O)OCC/C=C/C1OC1C1OC(=O)/C=C\C=C\c2nc(oc2C)/C=C(/C)CCC2OC2C1OC(=O)NC(C)=O` (stereo not given), for which the growth is -93.8% (active).

For the compound `OC1(c2ccccc2F)c2ccccc2C2=NCCN21` (stereo not given), the growth was 94.6%.

In the case of `COC(=O)C1CC2c3ccccc3C1c1ccccc12` (stereo not given), the growth was 94%.

Consider `O=C(CCCN1CCC2(CC1)C(=O)NCN2c1ccc(F)cc1)c1ccc(F)cc1`, for which the growth was 104%.

Take `COc1ccc(C(=O)c2ccc([As]=O)cc2)cc1` (stereo not given): the growth was -99.5% (active).

For the compound `Oc1ccccc1OB(Oc1ccccc1O)N(CCCl)CCCl`, the growth was 89.9%.

On to `COC1=CC(=O)OC(CCc2ccc3c(c2)OCO3)C1` (stereo not given), for which the growth was 102%.

With `CNC(=O)Oc1cc(C(C)C)ccc1Sc1ccc(C(C)C)cc1OC(=O)NC`, the growth is 33.1%.

Take `C[CH2][Pb]([CH2]C)([CH2]C)[O]C(=O)COC`: the growth was -74.9% (active).

Take `CCC(CO)NC1CCCCC1` (stereo not given): the growth is 93.4%.

For the compound `CCOCC1(CCc2ccccc2)C(=O)NC(=S)NC1=O`, the growth is 111%.

`CN=C(NN)NN`: the growth is 107%.
